Reference: PubChem BioAssay AID1159580 (chemical genetic matrix, 2015)
The whole screen tested about 5,500 compounds, of which about 2,000 (36%) were called active. About 18% were inconclusive and are not listed. No stated cut-off is given here; in the data, active means normalized growth mostly below about 0.91 (no sharp cut-off); inconclusive means no clear call, values can overlap the other calls; inactive means mostly above about 0.92. This is one part of the list.

Assay: chemical genetic growth profiling, strain panel (AID 1159580);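 further: tested at 20 µM; growth read once vehicle control cultures reached saturation at 30 °C; 1 = growth at the plate median or of vehicle wells; lower values mean less growth of the strain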
Conditions: growth OD

Measured: normalized growth

CC1(C)C2CC[C@]3(C)C(C(=O)C=C4[C@H]5C[C@@](C)(C(=O)O)CC[C@]5(C)CC[C@]43C)[C@@]2(C)CC[C@@H]1O (some centres not stated)
inactive: S. cerevisiae deletion strains, locus YJR075W, strain HOC1, hits give low values 1.05 | S. cerevisiae deletion strains, locus YKL009W, strain mrt4, hits give low values 0.921 | S. cerevisiae deletion strains, locus YKL068W, hits give low values 1.02 | S. cerevisiae deletion strains, locus YKL085W, strain MDH1 (second series), hits give low values 1.02 | S. cerevisiae deletion strains, locus YKL085W, strain MDH1, hits give low values 1.02 | S. cerevisiae deletion strains, locus YKL160W, strain elf1, hits give low values 0.95 | S. cerevisiae deletion strains, locus YKL190W, strain CNB1, hits give low values 1.04 | S. cerevisiae deletion strains, locus YKR001C, strain vps1, hits give low values 0.996 | S. cerevisiae deletion strains, locus YKR026C, strain gcn3, hits give low values 1.03 | S. cerevisiae deletion strains, locus YKR091W, strain srl3, hits give low values 1.01 | S. cerevisiae deletion strains, locus YLL026W, hits give low values 0.979 | S. cerevisiae deletion strains, locus YLL041C, strain sdh2, hits give low values 1.01 | S. cerevisiae deletion strains, locus YLR039C, strain RIC1, hits give low values 1.1 | S. cerevisiae deletion strains, locus YLR058C, strain SHM2, hits give low values 1.03 | S. cerevisiae deletion strains, locus YLR102C, strain apc9, hits give low values 1.01 | S. cerevisiae deletion strains, locus YLR113W, strain HOG1, hits give low values 1.01 | S. cerevisiae deletion strains, locus YLR221C, strain rsa3, hits give low values 0.917 | S. cerevisiae deletion strains, locus YLR258W, strain gsy2, hits give low values 0.953 | S. cerevisiae deletion strains, locus YLR262C, strain YPT6, hits give low values 1.04 | S. cerevisiae deletion strains, locus YLR268W, strain sec22, hits give low values 0.944 | S. cerevisiae deletion strains, locus YLR330W, strain CHS5, hits give low values 1.04 | S. cerevisiae deletion strains, locus YLR342W, strain FKS1 (second series), hits give low values 1.03 | S. cerevisiae deletion strains, locus YLR342W, strain FKS1, hits give low values 1.01 | S. cerevisiae deletion strains, locus YLR357W, strain rsc2, hits give low values 1.05 | S. cerevisiae deletion strains, locus YLR370C, strain arc18, hits give low values 1.01 | S. cerevisiae deletion strains, locus YLR371W, strain rom2, hits give low values 1 | S. cerevisiae deletion strains, locus YLR384C, strain iki3, hits give low values 1.02 | S. cerevisiae deletion strains, locus YLR418C, strain cdc73, hits give low values 1.03 | S. cerevisiae deletion strains, locus YML016C, strain PPZ1, hits give low values 1.05 | S. cerevisiae deletion strains, locus YML032C, strain rad52, hits give low values 0.991 | S. cerevisiae deletion strains, locus YML120C, strain ndi1, hits give low values 0.993 | S. cerevisiae deletion strains, locus YML124C, strain tub3, hits give low values 1.02 | S. cerevisiae deletion strains, locus YMR058W, strain fet3, hits give low values 0.984 | S. cerevisiae deletion strains, locus YMR078C, strain ctf18, hits give low values 1.01 | S. cerevisiae deletion strains, locus YMR125W, strain sto1, hits give low values 1.02 | S. cerevisiae deletion strains, locus YMR129W, hits give low values 1.01 | S. cerevisiae deletion strains, locus YMR223W, strain ubp8, hits give low values 0.994 | S. cerevisiae deletion strains, locus YMR231W, strain pep5, hits give low values 0.984 | S. cerevisiae deletion strains, locus YMR263W, strain SAP30, hits give low values 1.03 | S. cerevisiae deletion strains, locus YMR307W, strain GAS1, hits give low values 1.02 | S. cerevisiae deletion strains, locus YNL067W, strain RPL9B, hits give low values 0.98 | S. cerevisiae deletion strains, locus YNL128W, strain TEP1, hits give low values 1.04 | S. cerevisiae deletion strains, locus YNL153C, strain GIM3, hits give low values 0.982 | S. cerevisiae deletion strains, locus YNL183C, strain NPR1, hits give low values 0.946 | S. cerevisiae deletion strains, locus YNL209W, strain ssb2, hits give low values 0.971 | S. cerevisiae deletion strains, locus YNL233W, strain BNI4, hits give low values 1.03 | S. cerevisiae deletion strains, locus YNL248C, strain rpa49, hits give low values 0.926 | S. cerevisiae deletion strains, locus YNL250W, strain rad50, hits give low values 1.01 | S. cerevisiae deletion strains, locus YNL271C, strain bni1, hits give low values 1.01 | S. cerevisiae deletion strains, locus YNL298W, strain CLA4, hits give low values 0.965 | S. cerevisiae deletion strains, locus YNL307C, strain MCK1, hits give low values 1.02 | S. cerevisiae deletion strains, locus YNL322C, strain KRE1 (second series), hits give low values 1.01 | S. cerevisiae deletion strains, locus YNL322C, strain KRE1, hits give low values 1.05 | S. cerevisiae deletion strains, locus YNR049C, strain mso1, hits give low values 1.01 | S. cerevisiae deletion strains, locus YNR052C, strain pop2, hits give low values 0.999 | S. cerevisiae deletion strains, locus YOL006C, strain TOP1, hits give low values 1.09 | S. cerevisiae deletion strains, locus YOL012C, strain htz1 1.33 | S. cerevisiae deletion strains, locus YOL147C, strain pex11, hits give low values 1.02 | S. cerevisiae deletion strains, locus YOR001W, strain rrp6, hits give low values 1.01 | S. cerevisiae deletion strains, locus YOR061W, strain CKA2, hits give low values 1.04 | S. cerevisiae deletion strains, locus YOR069W, strain VPS5, hits give low values 1.04 | S. cerevisiae deletion strains, locus YOR080W, strain dia2, hits give low values 1.02 | S. cerevisiae deletion strains, locus YOR083W, strain WHI5, hits give low values 0.915 | S. cerevisiae deletion strains, locus YOR136W, strain idh2, hits give low values 1.01 | S. cerevisiae deletion strains, locus YOR144C, strain elg1, hits give low values 1.02 | S. cerevisiae deletion strains, locus YOR184W, strain ser1, hits give low values 0.898 | S. cerevisiae deletion strains, locus YOR231W, strain MKK1, hits give low values 1 | S. cerevisiae deletion strains, locus YOR265W, strain rbl2, hits give low values 0.995 | S. cerevisiae deletion strains, locus YOR290C, strain snf2, hits give low values 0.944 | S. cerevisiae deletion strains, locus YOR316C, strain cot1, hits give low values 1.01 | S. cerevisiae deletion strains, locus YPL055C, strain LGE1, hits give low values 1.05 | S. cerevisiae deletion strains, locus YPL240C, strain hsp82, hits give low values 0.97 | S. cerevisiae deletion strains, locus YPL241C, strain CIN2, hits give low values 1.05 | S. cerevisiae deletion strains, locus YPL256C, strain CLN2, hits give low values 1.03 | S. cerevisiae deletion strains, locus YPR119W, strain clb2, hits give low values 1.02 | S. cerevisiae deletion strains, locus YPR141C, strain kar3, hits give low values 1.02 | S. cerevisiae deletion strains, locus YPR163C, strain tif3, hits give low values 1.02 | S. cerevisiae deletion strains, locus YPR167C, strain met16, hits give low values 1.02 | S. cerevisiae deletion strains, strain wtn01, hits give low values 0.976 | S. cerevisiae strains, strain wild type, hits give low values 1.02
active: S. cerevisiae deletion strains, locus YLL001W, strain dnm1, hits give low values 0.867 | S. cerevisiae deletion strains, locus YLR027C, strain aat2, hits give low values 0.899 | S. cerevisiae deletion strains, locus YLR262C, strain YPT6 (second series), hits give low values 0.702 | S. cerevisiae deletion strains, locus YLR320W, strain mms22, hits give low values 0.871 | S. cerevisiae deletion strains, locus YMR205C, strain PFK2, hits give low values 0.843 | S. cerevisiae deletion strains, locus YNL071W, strain lat1, hits give low values 0.603 | S. cerevisiae deletion strains, locus YOR070C, strain gyp1, hits give low values 0.905 | S. cerevisiae deletion strains, locus YOR106W, strain vam3, hits give low values 0.76 | S. cerevisiae deletion strains, locus YOR270C, strain vph1, hits give low values 0.638 | S. cerevisiae deletion strains, locus YPL051W, strain arl3, hits give low values 0.892 | S. cerevisiae deletion strains, locus YPL078C, strain atp4, hits give low values 0.869 | S. cerevisiae deletion strains, locus YPL106C, strain sse1, hits give low values 1.17 [resistant]
